From PubChem BioAssay
Only some compounds are listed: those with a hit (about 22% of all), similar ones and a draw of the others.
CYP2C9 activ = increases human cytochrome P450 2C9 activity; activation factor at 5 µM; 96,000 tested, 1.4% active; AID 1024; recombinant CYP2C9, luciferin-H conversion, luminescence; hits give high values; factor 1 = untreated enzyme, 0 = blocked;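 active means activation factor of 2 or more for CYP2C9 at a 5 µM dose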;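 further: 0 = sulfaphenazole-blocked wells and 1 = vehicle-only wells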
Measles CPE = protection of cells from measles virus | Measles virus-infected cells, CPE protection, absorbance | protection (pct of control), % at 4 µM | 140,000 tested, 1.5% active | AID 841; in the data active means protection mostly above about 24%, no sharp cut-off; inactive means mostly below about 26%
CYP2C9 inhib = blocks human cytochrome P450 2C9. P11712. inhibition, % at 5 µM. CYP2C9 Supersomes, luciferin-H conversion, luminescence. 96,000 tested, 20% active;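 active means blocking of liver enzyme CYP2C9 beyond about 50% at 5 µM, limit read from the data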
CYP2C19 activ = cytochrome P450 2C19 (human) activation. P33261. recombinant CYP2C19, luciferin-H EGE luminescence; hits give high values; 0 = fully inhibited enzyme, 1 = untreated enzyme. activation factor at 5 µM. 96,000 tested, under 10 active. AID 1025;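 active means activation factor of at least 2 at 5 µM in the primary screen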;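 further: 0 = wells with 2.5 mM tranylcypromine and 1 = vehicle-only wells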
Target sequence (P33261 whole entry, looked up): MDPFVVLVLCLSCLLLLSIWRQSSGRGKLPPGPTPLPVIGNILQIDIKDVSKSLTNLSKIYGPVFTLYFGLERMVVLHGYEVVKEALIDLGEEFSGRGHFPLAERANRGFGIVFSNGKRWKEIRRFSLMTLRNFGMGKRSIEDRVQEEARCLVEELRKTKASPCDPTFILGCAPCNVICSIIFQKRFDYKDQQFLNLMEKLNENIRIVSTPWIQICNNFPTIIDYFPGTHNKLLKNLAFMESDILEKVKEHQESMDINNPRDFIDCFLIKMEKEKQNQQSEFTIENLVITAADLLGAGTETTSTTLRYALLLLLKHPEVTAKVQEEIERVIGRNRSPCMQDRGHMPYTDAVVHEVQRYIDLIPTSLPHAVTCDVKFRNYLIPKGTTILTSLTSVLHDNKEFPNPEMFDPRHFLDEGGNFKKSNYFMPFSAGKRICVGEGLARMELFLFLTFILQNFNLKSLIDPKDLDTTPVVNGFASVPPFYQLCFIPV
CYP2C19 inh = inhibitors of human CYP2C19. AID 778. 96,000 tested, 21% active. CYP2C19 Supersomes, luciferin-H EGE luminescence, 30 min. inhibition, % at 5 µM;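 active means CYP2C19 inhibition above a set limit at 5 µM in the primary screen, cut at about 50% in these data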;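 further: plate controls were negative control wells for no effect and 2.5 mM tranylcypromine positive control for full effect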
* marks the source's active call; other numbers are inactive results; / = no result shown.

SMILES	CYP2C9 activ	Measles CPE	CYP2C9 inhib	CYP2C19 activ	CYP2C19 inh
c1ccc(OCCCc2nc(-c3ccncc3)no2)cc1	0.1	4	90*	0	98*
COc1ccc(-c2cc(C(=O)OCC(=O)Nc3cc(C)on3)c3ccccc3n2)cc1OC	0.5	3	46	0.5	53*
N#Cc1c(NCCCO)nc(NCc2ccccc2)c2c1CCN(Cc1ccccc1)C2	0	15	100*	0.6	44
CCCSc1ncc(Cl)c(C(=O)Nc2ccc(S(=O)(=O)N3CC(C)OC(C)C3)cc2)n1 (configuration not stated)	0.1	6	86*	0.5	54*
Cc1oc(C(C)(C)C)cc1C(=O)Nc1cccc(/C=C/C(=O)O)c1	0.8	5	15	0.9	6
O=C(Nc1ccc(C(=O)N2CCCCC2)cc1)C1CCCCC1	1	22	4	1	-2
Cc1ccc(S(=O)(=O)N/N=C/c2ccc(OCC(=O)Nc3ccccc3Cl)cc2)cc1	0.2	2	84*	0.7	30
Cc1ccc(NC(=S)NCCN2CCOCC2)cc1C	0.9	6	12	0.5	48
COc1ccc(CNC(=O)C2CCN(S(=O)(=O)c3ccc(-c4nn[nH]n4)cc3)CC2)cc1	0.3	5	65*	1.1	-9
Nc1ccc(Oc2ccc3nc(-c4ccccc4)c(-c4ccc([N+](=O)[O-])cc4)nc3c2)cc1	0.4	4	56*	0.8	18
O=C1c2oc3ccccc3c(=O)c2C(c2cccs2)N1CCCN1CCOCC1 (configuration not stated)	0.8	5	23	1	2
O=C(NC1CC2CCC(C1)N2Cc1ccco1)c1ccccc1 (configuration not stated)	/	6	/	/	/
CCC(CC)NC(=O)c1cc(OC)c(OC)c(OC)c1	1	21	3	1	4
O=C1NC(c2ccccc2)(C(F)(F)F)C(=O)N1Cc1cccnc1 (configuration not stated)	0.5	8	51*	0.2	84*
COc1ccc(OC)c(S(=O)(=O)Nc2ccccc2SC)c1	/	4	/	/	/
O=C(Nc1ncnc2c1ncn2C1OC(COC(=O)c2ccccc2)C(F)C1O)c1ccccc1 (configuration not stated)	0.1	13	86*	0.2	80*
Cc1cc2ccccc2c(=O)n1CC(=O)N(C)c1ccc(F)cc1	0.7	4	34	0.4	60*
Cc1ccc(S(=O)(=O)N(C)Cc2ccc(-c3nnc4n3CCC4)cc2)cc1	0.6	13	41	0.1	88*
C=CCn1c(SCC(=O)c2c(N)n(CCC)c(=O)n(C)c2=O)nc2sc(CC)cc2c1=O	0.6	6	43	0.9	5
O=C(Nc1nnc(-c2ccccc2)s1)c1cccc(S(=O)(=O)N2CCOCC2)c1	/	8	/	/	/
COc1cccc(CNc2nc3ccccc3n2CCN2CCCCC2)c1	0.5	2	52*	0.5	50
COc1cc(C(C[N+](=O)[O-])c2c(-c3ccccc3)cc3ccccn23)cc(OC)c1OC (configuration not stated)	0.4	21	59*	0.6	45
COCc1nnc(NS(=O)(=O)c2ccc(NC(C)=O)cc2)s1	0.7	3	34	1	1
COc1ccc(S(=O)(=O)N2CCC(C(=O)Nc3cccc(C(C)=O)c3)CC2)cc1	/	5	/	/	/
Cc1ccc(NC(=O)c2cc(NC(=O)c3ccco3)ccc2N2CCCCC2)cc1	0.8	2	20	0.9	8
SMILES	CYP2C9 activ	Measles CPE	CYP2C9 inhib	CYP2C19 activ	CYP2C19 inh
COc1ccc(OC)c(NC(=O)Cn2cc(C#N)c3cc(Br)ccc32)c1	0	12	99*	0.1	93*
O=c1oc2ccccc2n1CCn1c2ccccc2c2nc3ccccc3nc21	0.4	3	64*	0.2	78*
CCOC(=O)c1cc(C)n(Cc2ccccc2)c1C	0.5	2	50*	0.3	65*
COCCn1c(Cc2ccccc2)nnc1SCC(=O)NC(C)C	1.2	28	-16	1	0
O=c1cc(CNCCCO)c2ccccc2[nH]1	1.2	2	-23	1.1	-15
CC(Sc1nc(-c2ccccc2)cc(C(F)(F)F)n1)C(=O)N1CCOCC1 (configuration not stated)	/	24	/	/	/
CCOC(=O)C1=C(O)C(=O)N(c2ccc(S(N)(=O)=O)cc2)C1c1ccc(OC)cc1OC (configuration not stated)	1	8	0	1.1	-6
CC(=O)C1=C(O)C(=O)N(c2nccs2)C1c1ccc(F)cc1 (configuration not stated)	/	18	/	/	/
COC(=O)C1=C(C)N=C2SC(C)C(=O)N2C1c1cccc(F)c1 (configuration not stated)	1	0	5	1.1	-12
c1coc(CNc2ncnc3sc4c(c23)CCCCC4)c1	0.1	3	93*	0.1	87*
COc1ccc(N2CCN(Cc3nc(-c4ccc(Cl)cc4Cl)no3)CC2)cc1	/	3	/	/	/
COC(=O)c1ccc(NC(=O)Cc2ccccc2)cc1	0.3	5	70*	0.2	83*
CCN(CC)S(=O)(=O)c1ccc(NC(=O)c2cc(-c3ccccc3)nc3ccccc23)cc1	/	19	/	/	/
O=[N+]([O-])c1ccc(/C=N/Nc2nc(-c3ccccc3)c3cc(Br)ccc3n2)o1	1	4	-2	1	-4
Cc1onc(-c2ccccc2Cl)c1C(=O)N(Cc1nc(-c2ccccc2)no1)C1CCCCC1	0.1	17	86*	0	95*
O=C1CSC(c2ccccc2F)N1CCN1CCCCC1 (configuration not stated)	1.1	22	-11	0.6	43
CCC(C)NC(=O)c1cc(-c2ccccc2O)on1 (configuration not stated)	1.2	10	-16	0.8	21
CCCSc1nc2c(cnn2-c2ccc(C)c(C)c2)c(=O)[nH]1	1.4	9	-43	1.1	-8
S=C(c1ccc2c(c1)OCO2)N1CCCCCC1	0.5	2	55*	0	99*
COc1ccc(S(=O)(=O)N(CC(=O)N2CCN(c3ccccc3)CC2)c2ccccc2)cc1	0.8	42*	23	0.9	11
COc1ccccc1OCCn1c(CO)nc2ccccc21	0.8	15	18	0.4	56*
O=C(OCCN1CCOCC1)c1ccc2c(c1)OCCO2	1.2	8	-22	1.1	-13
O=C(CSc1nc2ccccc2c(=O)[nH]1)c1ccccc1	/	14	/	/	/
O=c1c2cc(Cl)ccc2[nH]c(=S)n1Cc1ccccn1	/	36	/	/	/
CCOC(=O)c1cnc2cc(Cl)c(OC)cc2c1NCC1CCCO1 (configuration not stated)	0.3	2	70*	0.7	28
O=C(NCc1ccccc1Cl)C1CCCN(S(=O)(=O)c2cccc3nsnc23)C1 (configuration not stated)	0.5	3	50*	0.2	77*
N#C/C(=C\c1cccs1)Sc1nc2ccccc2s1	0.5	8	50	0	96*
O=C(/C=C/c1ccc(Cl)cc1)NCc1ccncc1	/	14	/	/	/
